“And” between values parts separate entries of the source, which are not always exact repeats. Identical values can stand only once. The panel holds about 83,000 compounds, 20% with a hit somewhere; the sample as a whole holds those more often.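 Note: values are percent growth. 100 is the growth of untreated cells, values between 100 and 0 indicate rising inhibition; between -100 and 0 indicates cell death.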 A number with no mark means an inactive call. The source made the active and inactive calls.
System: HT29 colon
Assay: NCI-60 one-dose screen, 48 h (100 = growth as untreated, 0 = no growth, -100 = all killed)
Settings: 10 µM
Method: Growth inhibition of the HT29 human tumor cell line is measured as a screen for anti-cancer activity. Cells are grown in 96 well plates and exposed to the test compound for 48 hours. Compounds are tested at a single concentration, which is 10^-5 M for most compounds. The reported endpoint is percent growth (GI% or GIPRCNT), where numbers from 0 - 100% represent growth inhibition, and numbers from -100% - 0 represent cell death. For example, a value of 40 represents 60% growth inhibition. A value of 0 means no net growth occurred over the course of the experiment. A value of -40 indicates 40% of cells at the beginning of the experiment died by the end of the experiment. A value of -100 means all cells are dead at the end of the experiment.
NCI-60 Human Tumor Cell Lines Screen was performed using the standard one-dose NCI protocol, which is described in more detail at https://dtp.cancer.gov/discovery_development/nci-60/default.htm.
Compounds with GIPRCNT values below 10 were considered active. Activity score was based on GIPRCNT using the following formula: […]
Score is 0 for GIPRCNT values of 100 or above, 50 for GIPRCNT values of 0, and 100 for GIPRCNT values of -100.

Compound | growth
CC(=O)/C=C/c1ccc(N(C)Cc2ccc(C(C)(C)C)cc2)cc1 | 78.1%

Same assay, conditions: 10 µM unless noted

Compound | growth
CN1CCCc2cc(/C=C3\SC(=S)N(C(Cc4ccc(O)cc4)C(=O)O)C3=O)ccc21 (stereo not given) | 110%
CCNC(=O)Oc1ccc(/C(=C(/C)Cc2ccc(OC)cc2)c2ccc(OCCN(CC)CC)cc2)cc1 | -42.2% (active)
Cc1n(Cc2ccc3ccccc3c2)c(Cl)c(Cl)[n+]1Cc1ccc2ccccc2c1 | 19.2%
S=c1nc(CS)[nH]c2ccccc12 | 101%
CC/C(=C(/c1ccc(O)cc1)c1ccc(OCCN2CCCCCC2)cc1)c1ccc(Cl)cc1 | 14.2%
COc1ccc(CCNC(=O)COc2cc3c(Nc4ccc(F)c(Cl)c4)ncnc3cc2OC)cc1OC | 95.5%
CCOC(=O)C1=C(C)N=C2SC=C(c3ccc(F)cc3)N2[C@H]1c1cn(-c2ccccc2)nc1-c1ccc(Cl)cc1 | 101%
C=C(C)[C@@H]1CC[C@]2(C(=O)O)CC[C@]3(C)[C@H](CC[C@@H]4[C@@]5(C)CCC(N)C(C)(C)[C@@H]5CC[C@]43C)[C@@H]12 (stereo not given in full) | -13.6% (active)
N=C1/C(=C2\NC3C=CC=CC3S2)C(c2ccc(Cl)cc2)C2C(=O)N(c3ccccc3)C(=S)N12 (stereo not given) | 107%
C=C(CNCCc1ccc(O)cc1)[C@@H]1CC[C@]2(CO)CC[C@]3(C)[C@H](CC[C@@H]4[C@@]5(C)CCC(NCCc6ccc(O)cc6)C(C)(C)[C@@H]5CC[C@]43C)[C@@H]12 (stereo not given in full) | -87.7% (active)
C/C(=C(\c1ccc(OCCN2CCOCC2)cc1)c1ccc(OC(=O)C2CCCCC2)cc1)c1ccc(Cl)cc1 | 76.3%
Cc1ccc(C(=O)Nc2ccc(CN3CCN(C)CC3)c(C(F)(F)F)c2)cc1C#Cc1cnc(N)cc1C#N | -65.1% (active)
O=c1ccc2nc(-c3ccccn3)nn(-c3ccccc3)c-2c1 | -44.2% (active)
COc1ccc(-c2csc(NC(=O)CN3CCN(CCO)CC3)n2)cc1NS(=O)(=O)c1cccc2c(N(C)C)cccc12 | 20.1%
NC1=CC(=O)c2cccnc2C1=O | 54.8%
COCCOc1cc2ncnc(N3CCN(S(=O)(=O)c4ccccc4Cl)CC3)c2cc1OCCOC | 81.8%
O=C(N/N=C/c1ccc(O)cc1O)c1cccc(Nc2ccnc(C(F)(F)F)c2)c1 | 41.6%
O=C(CN1C(=O)S/C(=C\C(Cl)=C\c2ccccc2)C1=O)NC1C=CS(=O)(=O)C1 (stereo not given) | -6.75% (active)
COc1cc2cc(NCc3ccncc3)nc(C)c2cc1OC | 91.6%

Compound | growth
Clc1nccc2c(-c3csc(-c4c[nH]c5ccc(Br)cc45)n3)c[nH]c12 | 5.95% (active)
O=C(CCCCCCCCC(=O)N/N=C\c1ccccc1O)N/N=C\c1ccccc1O | 68.4%
COc1ccc2c(c1)oc1c(C)c3c(c(C)c12)C(=O)N(Nc1ccccc1)C3=O | 106%
OCCN1CCN(CC/C=C2\c3ccccc3Sc3ccc(Cl)cc32)CC1 | -41.8% (active) and -43.3% (active)
Nc1nc(N)c2c(n1)NC(c1cccc(Nc3ccnc4cc(C(F)(F)F)ccc34)c1)CC(c1ccc(F)cc1)=N2 (stereo not given) | 12.5%
CC1=C2[C@@H](CC1)[C@]1(C)O[C@@](C(C)C)(C[C@H]1OC(=O)CO)[C@H]2OC(=O)C1CC1c1ccccc1 (stereo not given in full) | 75%
CCOc1nc(-c2ccccc2)cc2c(O)c(C(=O)N/N=C/c3ccc(N(C)C)cc3)[nH]c(=O)c12 | 145%
NS(=O)(=O)c1ccc(C(=O)N=Nc2c(O)[nH]c3c(F)cccc23)cc1 | 99.6%
C=C1CCC2C3(C)COC(c4ccc(NC(C)=O)cc4)OC3CCC2(C)C1C/C=C1/C(=O)OCC1O (stereo not given) | 52.2%
Cc1ccc(/C=C(\C#N)c2cc3ccccc3[nH]2)cc1 | 13%
CC[C@]1(O)CC2CN(CCc3c([nH]c4ccccc34)C(C(=O)OC)(c3cc4c(cc3OC)N(C=O)[C@H]3[C@@](O)(C(=O)OC)[C@H](OC(C)=O)[C@]5(CC)[C@@H]6C[C@@H]6CN6CC[C@]43[C@@H]65)C2)C1 (stereo not given in full) | -21.1% (active)
C[C@]12CCc3c(ccc4cc(O)ccc34)[C@@H]1C[C@H](O)[C@@H]2O | 102%
C#CCn1cnc2cnc(Nc3cccc(NC(=O)CCl)c3)nc21 | 0.208% [6.25 µM] (active)
Nc1n[nH]c2cccc(C#Cc3cccc(C(=O)Nc4ccc(CN5CCOCC5)c(C(F)(F)F)c4)c3)c12 | 17.4%
COc1ccc(C(c2cc(OC)c(OC)c(OC)c2)n2ccnc2)cc1O (stereo not given) | 5.94% (active)
O=C1CCCCN1CCCCC#Cc1cccc(C#Cc2cccnc2)c1 | 86.5%
CC(=O)N1N=C(c2ccc(Nc3nc(Nc4ccc(F)cc4)nc(Nc4ccc(Cl)cc4)n3)cc2)CC1c1ccc(N(C)C)cc1 (stereo not given) | 36.8%
COc1cc(/C=C2\C(=O)N(CCCCn3c4ccccc4c(=O)c4ccccc43)c3ccccc32)cc(OC)c1O | 41.6%
C/C=C(\C)C(=O)N[C@H]1CC[C@]2(C)C3CC[C@@]4(C)C(CC[C@@H]4C(C)N(C)C)C3CCC2[C@H]1OC(C)=O (stereo not given in full) | -68.4% (active)

Same assay, conditions: 100 µM

Compound | growth
CC(=O)/C=C/c1ccc(N(C)Cc2ccc(C(C)(C)C)cc2)cc1 | -10.7% (active)

From PubChem BioAssay (NCI)
